Screen size: about 2,400 compounds; about 360 (15%) were called active.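 How the source made its calls: active means viability falls under 70% at one or more tested concentrations, taken as toxicity; inactive means viability stays over 70% at every dose.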 These entries were drawn from the full list. Potency and affinity values are given separately.
assay: viability loss in HeLa cells – cytotoxicity control for MgcRacGAP inhibitor project, dose response (AID 624300); details: CellTiter-Glo luminescence, 24 h; series mostly up to 100 µM; viability: at the top concentration;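 further: 100% = median of untreated control wells on the same plate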

Row | SMILES | viability
1 | O=C(CN1CCN(c2ccc(O)cc2)CC1)NCC(=O)Nc1ccc(F)c(F)c1F | 112% (inactive)
2 | Cc1cccc(Nc2n[nH]c(=S)s2)c1C | 95.3% (inactive)
3 | CN1CCN(CCCNCc2cn(CCC#N)c3ccccc23)CC1 | 95.5% (inactive)
4 | COc1ccc(NC2CCCN(C(=O)CCc3cccc(F)c3)C2)cc1 (stereo not given) | 101% (inactive)
5 | COc1cc(C)c(N)cc1C(C)C | 105% (inactive)
6 | CCOC(=O)c1[nH]c2cc(OC)c(OC)cc2c1N | 106% (inactive)
7 | COc1ccc(N2CCN(C(C)C(=O)N3CCCC3)CC2)cc1 (stereo not given) | 97% (inactive)
8 | CC(=O)N1CCN(CC(O)COc2ccc(Br)cc2)CC1 (stereo not given) | 104% (inactive)
9 | O=C1C2C3C=CC(CC3)C2C(=O)N1/N=C/c1ccc(O)c(O)c1 (stereo not given) | 98.9% (inactive)
10 | CCOC(=O)c1[nH]c2ccccc2c1NC(=S)Nc1cccc(C)c1 | 103% (inactive)
11 | COc1ccc(NCc2cc3cc(OC)ccc3[nH]c2=O)cc1 | 83.8% (inactive)
12 | COc1ccc(OC(=O)COc2cc(C)ccc2C)cc1 | 105% (inactive)
13 | COc1ccc(OC(=O)COc2ccc(C)cc2)cc1 | 99.3% (inactive)
14 | Nc1c(Cl)ncnc1NCCc1ccc(O)cc1 | 92.8% (inactive)
15 | CCOC(=O)/C(C#N)=C1\C(=O)N(Cc2ccccc2)c2ccccc21 | 95% (inactive)
16 | COc1ccc(OC)c(CN2CCN(Cc3cccc4ccccc34)CC2)c1 | 87.5% (inactive)
17 | COc1ccc(CN2CCN(Cc3c[nH]c4ccccc34)CC2)c(OC)c1 | 82.3% (inactive)
18 | CCOC(=O)N/N=C/c1ccc(N2CCOCC2)s1 | 92.2% (inactive)
19 | Nc1ccc2nc(N)sc2c1 | 105% (inactive)
20 | Nc1ccc(-c2nc3ccc(N)cc3o2)cc1 | 91.5% (inactive)
21 | COc1ccccc1CNC(=O)C[C@@H]1C[C@H]2c3cc(N(C)C)ccc3O[C@H]2[C@H](CO)O1 | 105% (inactive)
22 | COc1cc(N2C(=O)C=CC2=O)ccc1N1C(=O)C=CC1=O | 106% (inactive)
23 | COc1ccc(NC2CCCN(C(=O)C3(C)CCCCC3)C2)cc1 (stereo not given) | 100% (inactive)

Row | SMILES | viability
24 | COc1cc(CN2CCN(C(=O)c3cccc4ccccc34)CC2)cc(OC)c1OC | 96.3% (inactive)
25 | O=C(N/C(=C\c1ccc(O)cc1)C(=O)N1CCCCC1)c1ccccc1 | 102% (inactive)
26 | S=c1[nH]nc(-c2ccncc2)n1/N=C/C=C/c1ccccc1 | 109% (inactive)
27 | COc1cccc(OC)c1OCCCN1CCOCC1 | 103% (inactive)
28 | CCOC(=O)c1[nH]c2ccccc2c1NC(=S)Nc1ccccc1 | 103% (inactive)
29 | CCC(=O)Nc1ccc(Nc2ccccc2)cc1 | 118% (inactive)
30 | COc1cccc2[nH]c(C(=O)NN)c(N)c12 | 90.4% (inactive)
31 | CC1CN(CCOCCOc2ccccc2-c2ccccc2)CC(C)O1 (stereo not given) | 87.1% (inactive)
32 | O=C1C(Cl)=C(NC(=O)c2ccccc2)C(=O)C(Cl)=C1NC(=O)c1ccccc1 | 106% (inactive)
33 | O=C1c2ccccc2NC(c2ccc(O)cc2)N1/N=C/c1ccc(O)cc1 (stereo not given) | 100% (inactive)
34 | COc1ccc(NC2CCCN(C(=O)c3ccccc3C(F)(F)F)C2)cc1 (stereo not given) | 94.8% (inactive)
35 | COC(=O)c1cc(NCc2c(F)cccc2Cl)ccc1N1CCOCC1 | 106% (inactive)
36 | CCOC(=O)c1[nH]c2ccc(OC)cc2c1NC(=O)c1ccccc1C(=O)O | 83.2% (inactive)
37 | COc1ccc2[nH]c3c(=O)n(Cc4ccc(C(=O)N5CCC(C(N)=O)CC5)cc4)c(=S)[nH]c3c2c1 | 80.8% (inactive)
38 | COc1ccc(C=Nc2ccc3[nH]ncc3c2)c(O)c1 | 101% (inactive)
39 | COc1ccc2[nH]c3c(=O)n(CCCCC(=O)N4CCC(C(N)=O)CC4)c(=S)[nH]c3c2c1 | 109% (inactive)
40 | CCOC(=O)C1CCN(C2=NC(=O)/C(=C/c3ccc(O)cc3)S2)CC1 | 96.4% (inactive)
41 | c1ccc(-c2ccccc2OCCOCCN2CCOCC2)cc1 | 85.7% (inactive)
42 | COc1cc(NC(C)CCCNC(C)C)c2ncccc2c1OC (stereo not given) | 93.5% (inactive)
43 | C=CCc1cc(OC)ccc1OCCN1CC(C)OC(C)C1 (stereo not given) | 95.6% (inactive)
44 | Cc1cc(O)ccc1NC(=O)c1ccccc1 | 94% (inactive)
45 | O=C(Cc1coc2cc(O)ccc12)N1CCN(S(=O)(=O)c2ccc(Br)cc2)CC1 | 90.8% (inactive)
46 | S=C(NCCN1CCOCC1)Nc1ccc(Nc2ccccc2)cc1 | 97.8% (inactive)

Row | SMILES | viability
47 | COc1ccc(CN2CCN(Cc3ccccc3F)CC2)c(OC)c1 | 92.1% (inactive)
48 | CCN(Cc1ccccc1)C1CCN(Cc2ccc(SC)cc2)CC1 | 97.6% (inactive)
49 | CC1CCCCN1CC(=O)Nc1ccc(N2CCCCCC2)cc1 (stereo not given) | 105% (inactive)
50 | CC(=O)N1CCN(c2ccc(NCc3cccs3)cc2)CC1 | 104% (inactive)
51 | Cc1c(NC(=S)N/N=C/c2ccc(O)cc2)c(=O)n(-c2ccccc2)n1C | 90.6% (inactive)
52 | Oc1ccc(/C=N/NC(=S)N2CCOCC2)cc1 | 107% (inactive)
53 | COc1cc(CN2CCN(C(=O)CC(C)C)CC2)cc(OC)c1O | 91.8% (inactive)
54 | O=C(O)CCCNC(=O)/C=C/c1ccco1 | 103% (inactive)
55 | O=C(/C=C\c1ccco1)c1ccc(NC(=O)c2ccco2)cc1 | 101% (inactive)
56 | CCCN1C(=O)S/C(=C/c2ccc(N3CCOCC3)o2)C1=O | 85% (inactive)
57 | O=C(O)CCCN1C(=O)/C(=C\c2ccco2)SC1=S | 94% (inactive)
58 | CCn1c(=S)[nH]c2c(=O)n(C)c(=O)n(C)c21 | 90.8% (inactive)
59 | COc1cc(/C=N/NC(=O)CCN2CCN(C(c3ccccc3)c3ccccc3)CC2)ccc1O | 106% (inactive)
60 | COc1ccc2cc(OCC(=O)NNC(=O)Nc3ccc(C(C)=O)cc3)ccc2c1 | 106% (inactive)
61 | COc1cc(/C=N/NC(=O)C(=O)Nc2ccccn2)ccc1O | 105% (inactive)
62 | O=[N+]([O-])c1cc(Br)c(O)c(C=Nc2ccc(N3CCOCC3)cc2)c1 | 95.3% (inactive)
63 | CN(C)c1ccc(NS(=O)(=O)c2cc(Cl)ccc2Cl)cc1 | 104% (inactive)
64 | CCOC(=O)N1CCC(N2CCN(S(=O)(=O)c3ccc4ccccc4c3)CC2)CC1 | 97.3% (inactive)
65 | Nc1ccc2c(c1)Cc1cc(N)c(Br)cc1-2 | 99.7% (inactive)
66 | COc1cc(-c2cc(-c3ccc(F)cc3)nc(N)c2C#N)ccc1O | 105% (inactive)
67 | COc1cc(-c2cc(C(=O)O)c3c(OC)c(OC)c(OC)cc3n2)ccc1O | 104% (inactive)
68 | O=C1CC(c2ccccc2)CC(O)=C1C=Nc1ccc(O)cc1 (stereo not given) | 105% (inactive)
69 | S=c1[nH]nc2sc3ccccc3n12 | 90.2% (inactive)

Row | SMILES | viability
70 | Oc1ccc(N2CCN(c3ccnc4cc(Cl)ccc34)CC2)cc1 | 82.4% (inactive)
71 | O=C(O)c1c2c(nc3ccccc13)/C(=C/c1ccc(O)cc1)CCC2 | 89.2% (inactive)
72 | COc1cc(/C=N/NC(=O)c2cccc([N+](=O)[O-])c2)ccc1O | 96.9% (inactive)
73 | COc1cc(/C=N/NC(=S)Nc2cccc(C(=O)O)c2)ccc1O | 102% (inactive)
74 | COc1cc(/C=N/NC(=O)c2ccccc2)ccc1O | 82.1% (inactive)
75 | COc1cc(/C=N/NC(=O)CCc2ccccc2)ccc1O | 97.8% (inactive)
76 | COc1cc(/C=N/NC(=O)CNC(=O)c2ccc3c(c2)OCCO3)ccc1O | 112% (inactive)
77 | COc1cc(/C=N/NC(=O)CN(Cc2ccco2)S(=O)(=O)c2ccccc2)ccc1O | 88.9% (inactive)
78 | COc1ccc(NS(=O)(=O)c2cccc(C(=O)NN=Cc3ccc(O)c(OC)c3)c2)cc1 | 98.1% (inactive)
79 | COc1cc(/C=N/NC(=O)CCn2nnc3ccccc32)ccc1O | 105% (inactive)
80 | COc1cc(CN2CCC(C(=O)N3CCN(c4ccccc4F)CC3)CC2)ccc1O | 96.1% (inactive)
81 | COc1cc(/C=C/C(=O)OCC(=O)Nc2c(C)n(C)n(-c3ccccc3)c2=O)ccc1O | 100% (inactive)
82 | Oc1ccc(Cl)cc1N=Cc1sc2ccccc2c1Cl | 96.4% (inactive)
83 | COCc1cc(C)nc(OCC(=O)N/N=C/c2ccc(O)cc2)c1C#N | 93.9% (inactive)
84 | O=C(Cc1cccs1)N/N=C\c1ccc(O)cc1 | 101% (inactive)
85 | COCCNC(=O)COc1ccc(Nc2ccccc2)cc1 | 97.8% (inactive)
86 | COc1ccc(N2CCN(c3ncccc3C#N)CC2)cc1 | 101% (inactive)
87 | COc1cc(/C=C/C(=O)OCC(=O)NNC(=O)c2cc(Cl)ccc2OC)ccc1O | 98.7% (inactive)
88 | C=CCN1C(=O)CSC1=Nc1ccc(O)cc1 | 114% (inactive)
89 | COc1ccc(N2CCN(CC(=O)N3c4ccccc4CC3C)CC2)cc1 (stereo not given) | 94.6% (inactive)
90 | Cc1[nH]c2ccccc2c1N=Nc1c(C)n(C)n(-c2ccccc2)c1=O | 91.2% (inactive)
91 | COc1ccc(NC(=O)c2ccc(NC(=O)CN3CCN(c4ccc(O)cc4)CC3)cc2)cc1 | 97.1% (inactive)
92 | COc1ccc(NC2CCCN(C(=O)CCc3ccccc3F)C2)cc1 (stereo not given) | 102% (inactive)

Row | SMILES | viability
93 | COC(=O)CCNCCSc1nnc(-c2ccco2)n1Cc1ccccc1 | 100% (inactive)
94 | CCOC(=O)c1sc(/N=C/c2ccc(O)cc2O)cc1C | 99% (inactive)
95 | COc1cc(/C=N/NC(=O)c2nc(-c3ccccc3)n(-c3ccccc3)n2)ccc1O | 99.1% (inactive)
96 | COc1cc(/C=N/NC(=O)c2ccc(=O)[nH]n2)ccc1O | 110% (inactive)
97 | COc1ccc(-c2ncc3ccccn23)cc1OC | 91.5% (inactive)
98 | COc1cccc(-c2ncc3ccccn23)c1 | 80.1% (inactive)
99 | CS(=O)(=O)C1=NSC2=NC(=O)/C(=C\c3ccc(OC(=O)c4ccco4)c(Br)c3)C(=N)N21 | 103% (inactive)
100 | CC(=O)Nc1ccc(S(=O)(=O)Nc2nc3ccccc3nc2Nc2ccc(C(=O)O)c(O)c2)cc1 | 104% (inactive)
101 | C[C@@H]1O[C@@H](OC[C@H]2O[C@@H](Oc3cc(O)c4c(=O)cc(-c5ccc(O)c(O)c5)oc4c3)[C@H](O)[C@@H](O)[C@@H]2O)[C@H](O)[C@H](O)[C@H]1O | 103% (inactive)
102 | C=CC[n+]1c(/C=C/c2ccc(OC(C)=O)c(OC)c2)ccc2ccccc21 | 101% (inactive)
103 | CC/C(=C\c1ccc(N(C)C)cc1)c1ccncc1 | 92.7% (inactive)
104 | CN(C)c1ccc(/C=N/O)cc1 | 94.3% (inactive)
105 | Nc1cc(Cc2ccccc2)ccc1O | 95.1% (inactive)
106 | N#Cc1ccc(OCC(=O)Nc2ccc(N3CCCC3)cc2)cc1 | 94.7% (inactive)
107 | O=C(Nc1ccc(N2CCCCC2)cc1)c1ccccc1 | 84.1% (inactive)
108 | COc1cc(N=Nc2ccc(C(=O)N(C)C)cc2)c(C)cc1N | 88.4% (inactive)
109 | N#CC1(Nc2ccc3c4c(cccc24)CC3)CCCCC1 | 104% (inactive)
110 | Cc1cnc(NC(=O)C(C)N2CCN(C)CC2)s1 (stereo not given) | 100% (inactive)
111 | O=C(Nc1ccccc1Cl)Oc1ccc(-c2ccccc2)cc1 | 88.8% (inactive)
112 | Cc1cc(NC(=O)CN2CCC(C)CC2)no1 | 101% (inactive)
113 | COc1ccccc1NS(=O)(=O)c1ccc(C)c(C(=O)N2CCN(c3ccc(O)cc3)CC2)c1 | 104% (inactive)
114 | Cc1ccc(C2C=NN(c3ccccc3)C2=O)cc1 (stereo not given) | 93.7% (inactive)
115 | C=CCn1c(=O)/c(=C/c2ccc(O)cc2)s/c1=C(/C#N)c1nnc2n1CCCCC2 | 96% (inactive)
